Reference: PubChem BioAssay (Tox21)
Records with an inconclusive call do not appear. The source holds several records for some structures; these can differ, active in one and inactive in another. Calls of active or inactive are those of the source. Unless noted, calls follow the shape of the dose curve; as a rule, active = well fitted curve in the direction sought with a large enough effect in the repeat runs; inconclusive = weak or mixed curves; inactive = no such curve, though single readings can be large; an effect the other way counts as inactive or inconclusive.

How the values were obtained:
[1] = molecular target: Peroxisome proliferator-activated receptor delta (Homo sapiens) (UniProt Q03181); test: qHTS assay to identify small molecule agonists of the peroxisome proliferator-activated receptor delta (PPARd) signaling pathway (AID 743212; calls by dose curve)
Outline: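 Quantitative high-throughput agonist screen in a HEK293H beta-lactamase reporter line under UAS control. Compounds in DMSO, at 37 C. Fluorescence read after 2 h with FRET substrate at room temperature.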

[2] = qHTS assay to identify small molecule antagonists of the peroxisome proliferator-activated receptor delta (PPARd) signaling pathway - cell viability counter screen (AID 743213); also: nearly all actives have a fitted effect of over 50% in size
Outline: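 Cytotoxicity counter screen: CellTiter-Glo luminescence read 30 min after addition, in the same wells as the reporter assay. There, PPARd UAS-bla HEK293H cells (3000/well) were treated 17 h at 37 C with compound and 300 nM L165041.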

[3] = molecular target: Peroxisome proliferator-activated receptor delta (Homo sapiens) (UniProt Q03181); test: qHTS assay to identify small molecule antagonists of the peroxisome proliferator-activated receptor delta (PPARd) signaling pathway (AID 743215; active = well fitted inhibition curve with a large enough effect in the signal ratio in the repeat runs, not every such curve was filed as active; the % refers to the signal ratio;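 also: cells stimulated with agonist L165041 at 300 nM final during compound exposure; series mostly up to about 62 µM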)
Outline: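 Antagonist-mode beta-lactamase reporter screen: HEK293H cells with UAS-bla under PPARd control, stimulated by 300 nM L165041 (final) alongside test compound for 17 h at 37 C, then FRET fluorescence after 2 h substrate incubation.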

[4] = qHTS assay to identify small molecule agonists of the farnesoid-X-receptor (FXR) signaling pathway - cell viability counter screen (AID 743218); also: nearly all actives have a fitted effect of over 45% in size; also: potency is read from the fitted curve at half-maximal effect
Outline: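 In GeneBLAzer FXR-UAS-bla HEK 293T cells, compounds act for 16 h at 37 C. Cell viability is then scored in the reporter wells by CellTiter-Glo, 30 min at RT, luminescence.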

[5] = molecular target: Bile acid receptor (Homo sapiens) (UniProt Q96RI1); test: qHTS assay to identify small molecule agonists of the farnesoid-X-receptor (FXR) signaling pathway (AID 743220; active = well fitted activation curve with a large enough effect in the signal ratio in the repeat runs, not every such curve was filed as active; the % refers to the signal ratio)
Outline: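 Beta-lactamase reporter under UAS control in GeneBLAzer FXR HEK 293T cells (5000/well) measured with LiveBLAzer FRET substrate after 2 h at room temperature. Compound exposure lasted 16 h at 37C.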

[6] = qHTS assay to identify small molecule antagonists of the farnesoid-X-receptor (FXR) signaling pathway - cell viability counter screen (AID 743221; active = well fitted cell-killing curve with a large enough effect in the repeat runs, not every such curve was filed as active; also: nearly all actives have a fitted effect of over 50% in size)
Outline: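 In GeneBLAzer FXR-UAS-bla HEK 293T cells stimulated with 50 uM chenodeoxycholic acid (final), compounds acted for 16 h at 37 C. Viability was assessed afterwards by CellTiter-Glo luminescence.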

[7] = qHTS assay to identify small molecule agonists of the vitamin D receptor (VDR) signaling pathway - cell viability counter screen (AID 743224); also: nearly all actives have a fitted effect of over 50% in size; also: potency is read from the fitted curve at half-maximal effect
Outline: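 VDR-bla cell line, quantitative HTS format; 16 h compound incubation (37C, 5% CO2); ATP-based CellTiter-Glo luminescence measured in the reporter assay wells.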

[8] = molecular target: Bile acid receptor (Homo sapiens) (UniProt Q96RI1); test: qHTS assay to identify small molecule antagonists of the farnesoid-X-receptor (FXR) signaling pathway (AID 743217; active = well fitted inhibition curve with a large enough effect in the signal ratio in the repeat runs, not every such curve was filed as active; the % refers to the signal ratio)
Outline: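 Beta-lactamase reporter under UAS control in HEK 293T cells; compound exposure 16 h at 37 °C in the presence of chenodeoxycholic acid (50 uM final); signal from B/G FRET substrate after 2 h at room temperature.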

[9] = molecular target: Vitamin D3 receptor (Homo sapiens) (UniProt P11473); test: qHTS assay to identify small molecule antagonists of the vitamin D receptor (VDR) signaling pathway (AID 743223; active = well fitted inhibition curve with a large enough effect in the signal ratio in the repeat runs, not every such curve was filed as active; the % refers to the signal ratio)
Outline: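 Agonist 1alpha,25-dihydroxyvitamin D3 (3 nM in well) was added with each compound to VDR-bla cells preincubated 4 h. Cells stood 16 h at 37C, then FRET substrate 2 h at room temperature; fluorescence intensity recorded.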

[10] = molecular target: Vitamin D3 receptor (Homo sapiens) (UniProt P11473); test: qHTS assay to identify small molecule agonists of the vitamin D receptor (VDR) signaling pathway (AID 743222; calls by dose curve)
Outline: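 Agonist activity measured in VDR-bla reporter cells. Exposure 16 h, 37C, 5% CO2; detection by B/G FRET substrate, 2 h RT.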

Measured: Potency

Chain of Vitamin D3 receptor (Homo sapiens) (P11473 whole entry, looked up): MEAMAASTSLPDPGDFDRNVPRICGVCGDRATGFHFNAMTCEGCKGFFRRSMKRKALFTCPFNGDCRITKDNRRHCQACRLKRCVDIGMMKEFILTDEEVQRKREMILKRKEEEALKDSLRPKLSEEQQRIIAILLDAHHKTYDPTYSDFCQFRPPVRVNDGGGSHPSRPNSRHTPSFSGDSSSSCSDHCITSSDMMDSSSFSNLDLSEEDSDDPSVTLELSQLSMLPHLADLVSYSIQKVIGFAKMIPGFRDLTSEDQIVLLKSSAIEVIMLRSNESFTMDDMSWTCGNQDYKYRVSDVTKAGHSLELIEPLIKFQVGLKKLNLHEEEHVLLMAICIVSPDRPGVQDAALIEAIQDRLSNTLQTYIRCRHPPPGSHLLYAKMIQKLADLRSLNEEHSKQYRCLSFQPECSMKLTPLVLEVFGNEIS
Chain of Peroxisome proliferator-activated receptor delta (Homo sapiens) (Q03181 whole entry, looked up): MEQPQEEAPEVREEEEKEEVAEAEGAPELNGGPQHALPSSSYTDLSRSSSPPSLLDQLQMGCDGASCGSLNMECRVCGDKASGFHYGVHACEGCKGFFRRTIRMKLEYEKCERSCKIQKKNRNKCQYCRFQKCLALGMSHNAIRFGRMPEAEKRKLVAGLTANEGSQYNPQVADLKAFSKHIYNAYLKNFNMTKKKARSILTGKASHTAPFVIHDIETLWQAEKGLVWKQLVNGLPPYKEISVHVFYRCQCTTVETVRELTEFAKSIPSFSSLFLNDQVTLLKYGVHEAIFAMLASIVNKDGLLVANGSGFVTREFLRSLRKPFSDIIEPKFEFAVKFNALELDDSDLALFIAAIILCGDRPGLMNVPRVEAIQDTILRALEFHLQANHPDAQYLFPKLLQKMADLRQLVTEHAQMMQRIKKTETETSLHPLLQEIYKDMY
Chain of Bile acid receptor (Homo sapiens) (Q96RI1 whole entry, looked up): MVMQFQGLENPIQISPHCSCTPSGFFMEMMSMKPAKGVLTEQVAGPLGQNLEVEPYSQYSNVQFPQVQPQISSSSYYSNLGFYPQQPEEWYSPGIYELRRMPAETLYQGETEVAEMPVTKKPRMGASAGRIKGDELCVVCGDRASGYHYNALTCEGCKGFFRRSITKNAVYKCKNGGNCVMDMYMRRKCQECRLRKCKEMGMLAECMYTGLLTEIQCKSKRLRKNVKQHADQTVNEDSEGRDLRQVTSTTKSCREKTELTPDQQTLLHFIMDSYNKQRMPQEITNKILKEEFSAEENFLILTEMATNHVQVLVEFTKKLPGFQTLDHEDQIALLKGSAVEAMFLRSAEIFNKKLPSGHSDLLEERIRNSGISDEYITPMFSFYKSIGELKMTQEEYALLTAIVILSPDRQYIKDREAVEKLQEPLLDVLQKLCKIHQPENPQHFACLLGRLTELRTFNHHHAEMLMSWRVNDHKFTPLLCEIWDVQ

NC1(c2ccccc2)CCCCC1
not listed: [8] | [9] | [10]
inactive: all other assays above

CNC(=O)Oc1cc(C)c(N(C)C)c(C)c1
not listed: [5] | [9] | [10]
inactive: all other assays above

O=C(O)c1c(Cl)ccc2cc(Cl)cnc12
not listed: [10]
inactive: all other assays above

CC1N=C(N)OC1c1ccccc1 (stereo unspecified)
not listed: [8]
inactive: all other assays above

C[C@H](CN1CCOCC1)C(C(=O)N1CCCC1)(c1ccccc1)c1ccccc1
not listed: [8] | [9] | [10]
inactive: all other assays above

CCc1cc(OC)c(C[C@H](C)N)cc1OC
not listed: [6]
inactive: all other assays above

COc1ccc(CN2CCNCC2)c(OC)c1OC
not listed: [9] | [10]
inactive: all other assays above

CCN(CC)CCOC(=O)C(O)(c1ccccc1)c1ccccc1
not listed: [9] | [10]
inactive: all other assays above

CC1=C2[C@H]3OC(=O)[C@@H](C)[C@@H]3CC[C@@]2(C)C=CC1=O
not listed: [9] | [10]
inactive: all other assays above

N[C@@H](Cc1ccc(Oc2cc(I)c(O)c(I)c2)c(I)c1)C(=O)O
not listed: [9] | [10]
inactive: all other assays above

CC[C@H](O)C(C[C@H](C)N(C)C)(c1ccccc1)c1ccccc1
not listed: [6]
inactive: all other assays above

O=S1(=O)OCCO1
not listed: [8]
inactive: all other assays above

CN(C)CCc1c[nH]c2cccc(OP(=O)(O)O)c12
not listed: [9] | [10]
inactive: all other assays above

BrCC1CO1 (stereo unspecified)
not listed: [4]
inactive: all other assays above

CON(C)C(=O)Nc1ccc(Br)cc1
not listed: [8] | [9]
inactive: all other assays above

O=C(Cl)c1ccccc1
not listed: [4] | [10]
inactive: all other assays above

C1CN2CCC1CC2
not listed: [9] | [10]
inactive: all other assays above

CC1NCCOC1c1ccccc1 (stereo unspecified)
not listed: [5] | [8]
inactive: all other assays above

CCC(=O)c1ccc(Cl)cc1
not listed: [5] | [8]
inactive: all other assays above

O=C(Cl)C(Cl)Cl
not listed: [5] | [8]
inactive: all other assays above

ClCC1CO1 (stereo unspecified)
not listed: [5] | [8]
inactive: all other assays above

CCCC(C)(COC(N)=O)COC(N)=O
not listed: [5] | [8]
inactive: all other assays above

ClC1=C(Cl)C2(Cl)C(CBr)CC1(Cl)C2(Cl)Cl (stereo unspecified)
54.9 µM (active) and inactive: [4]
34.7 µM (active) and inactive: [7]
not listed: [5] | [8]
inactive: all other assays above

[O-][Br+2]([O-])O
not listed: [5] | [8]
inactive: all other assays above

c1cncc([C@@H]2CCCCN2)c1
not listed: [5] | [8]
inactive: all other assays above

CN1C(=O)COc2c(C(=O)NC3CN4CCC3CC4)cc(Cl)cc21 (stereo unspecified)
not listed: [5] | [8]
inactive: all other assays above

C=C(Cl)CCl
not listed: [5] | [8]
inactive: all other assays above

O=C(NC(=O)c1c(F)cccc1F)Nc1cc(Cl)c(F)c(Cl)c1F
not listed: [5] | [8]
inactive: all other assays above

CCOP(=S)(OCC)Oc1ccc(Cl)cc1Cl
not listed: [5] | [8]
inactive: all other assays above

C=CCC1(C(C)CC)C(=O)NC(=O)NC1=O (stereo unspecified)
not listed: [5] | [8]
inactive: all other assays above

CCCCCCCCSC(=O)Oc1cc(Cl)nnc1-c1ccccc1
not listed: [5] | [8]
inactive: all other assays above
